Holding throughout (set-up): scale not given: direction of the effect not stated beside the values
The target of experiment [1] is Protein translocase subunit SecA (Escherichia coli (strain K12)) (UniProt P10408). The experiment in a line: Assay to Identify E. coli SecA ATPase Inhibitors. It is filed as functional. The settings on record: 30 µM.
Experiment [2] deals with T1, Ubiquitin-activating enzyme e1, putative (Leishmania donovani (strain BPK282A1)) (UniProt E9BSI1).
T1 sequence (whole entry): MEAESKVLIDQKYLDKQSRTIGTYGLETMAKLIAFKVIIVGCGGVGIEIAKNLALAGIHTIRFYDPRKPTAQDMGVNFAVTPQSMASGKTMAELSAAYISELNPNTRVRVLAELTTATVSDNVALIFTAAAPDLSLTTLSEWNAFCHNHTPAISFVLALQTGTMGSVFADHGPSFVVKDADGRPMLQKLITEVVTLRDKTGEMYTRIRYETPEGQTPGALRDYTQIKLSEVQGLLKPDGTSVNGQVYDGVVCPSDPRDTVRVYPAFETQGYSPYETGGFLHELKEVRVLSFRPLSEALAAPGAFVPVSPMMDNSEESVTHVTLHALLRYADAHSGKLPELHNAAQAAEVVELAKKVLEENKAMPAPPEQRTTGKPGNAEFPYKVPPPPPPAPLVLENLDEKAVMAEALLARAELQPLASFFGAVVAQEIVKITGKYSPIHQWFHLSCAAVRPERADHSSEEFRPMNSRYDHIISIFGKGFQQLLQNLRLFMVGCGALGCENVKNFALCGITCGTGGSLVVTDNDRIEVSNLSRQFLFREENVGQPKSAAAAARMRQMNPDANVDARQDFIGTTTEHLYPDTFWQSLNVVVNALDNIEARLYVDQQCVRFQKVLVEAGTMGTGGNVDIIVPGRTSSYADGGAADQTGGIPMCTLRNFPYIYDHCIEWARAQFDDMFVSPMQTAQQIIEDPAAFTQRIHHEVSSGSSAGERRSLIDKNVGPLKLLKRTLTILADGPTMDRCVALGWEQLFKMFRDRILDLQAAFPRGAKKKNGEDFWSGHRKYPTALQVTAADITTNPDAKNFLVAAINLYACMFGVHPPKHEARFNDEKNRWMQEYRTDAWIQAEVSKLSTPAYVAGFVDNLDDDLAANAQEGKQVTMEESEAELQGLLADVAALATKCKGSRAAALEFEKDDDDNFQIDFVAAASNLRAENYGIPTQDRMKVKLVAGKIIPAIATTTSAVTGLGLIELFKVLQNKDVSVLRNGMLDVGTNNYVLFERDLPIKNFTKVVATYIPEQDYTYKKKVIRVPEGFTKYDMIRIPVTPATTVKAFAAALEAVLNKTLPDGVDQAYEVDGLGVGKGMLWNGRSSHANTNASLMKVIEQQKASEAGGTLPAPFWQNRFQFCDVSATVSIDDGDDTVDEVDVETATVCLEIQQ
The experiment in a line: Leishmania donovani Ubiquitin Activating Enzyme (LdE1). Format: functional. The settings on record: 30 µM.

The target of experiment [3] is AMP-activated protein kinase, AMPK (Homo sapiens) (UniProt P54646+O43741+P54619+Q9UGJ0+Q9Y478+Q13131+Q9UGI9). Briefly: AMP-dependent Kinase enzyme assay. An in vitro enzyme assay that detects ADP turnover that is directly proportional to AMPK activity. This uses naive AMPK that is activated during the assay with MK-8722. Format: functional. The conditions noted are these: 30 µM.

Experiment [4] has as its target Sialic acid-binding Ig-like lectin 9 (Homo sapiens) (UniProt Q9Y336). Briefly: Hs-Siglec9 ALPHAscreen SOP 20170721. The settings on record: 10 µM. A general note: Bead proximity is the source of the signal in Alpha formats.
The subject of experiment [5] is Trypanosoma cruzi. The experiment in a line: Trypanosoma cruzi phosphomannomutase and mannose-1-phosphate guanylyltransferase assay. It is filed as functional. The conditions noted are these: 10 µM.
Experiment [6] concerns the target T2, Arginase-2, mitochondrial (Homo sapiens) (UniProt P78540).
T2 sequence (whole entry): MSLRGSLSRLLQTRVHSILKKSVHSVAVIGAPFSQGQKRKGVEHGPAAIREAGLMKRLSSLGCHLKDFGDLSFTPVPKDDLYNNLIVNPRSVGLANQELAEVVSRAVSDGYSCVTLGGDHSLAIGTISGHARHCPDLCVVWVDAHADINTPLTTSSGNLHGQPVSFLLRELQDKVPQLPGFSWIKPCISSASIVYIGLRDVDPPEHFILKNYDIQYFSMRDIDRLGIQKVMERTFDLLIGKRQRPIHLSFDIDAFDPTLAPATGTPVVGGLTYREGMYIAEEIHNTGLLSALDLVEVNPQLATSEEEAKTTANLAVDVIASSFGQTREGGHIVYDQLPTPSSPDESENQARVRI
Briefly: in vitro enzyme assay to detect the production of urea directly proportional to the activity of Arginase II. Also: in the data most compounds retested in dose-response had high values. It is filed as functional. The settings on record: 33.3 µM.

The target in experiment [7] is T3, Proteasome subunit beta (Trypanosoma cruzi) (UniProt O96673).
T3 sequence (whole entry): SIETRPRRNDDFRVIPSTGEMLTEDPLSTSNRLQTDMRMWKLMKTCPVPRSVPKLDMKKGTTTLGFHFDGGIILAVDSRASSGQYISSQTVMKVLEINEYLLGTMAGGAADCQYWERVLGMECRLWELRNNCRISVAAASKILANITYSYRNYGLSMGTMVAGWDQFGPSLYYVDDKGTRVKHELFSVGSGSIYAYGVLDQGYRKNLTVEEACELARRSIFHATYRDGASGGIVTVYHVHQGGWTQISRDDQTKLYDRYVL
The experiment in a line: Trypanosoma cruzi proteasome chymotrypsin-like activity (TcProtChymo) assay. Also: in the data most compounds retested in dose-response had high values. Format: functional. The conditions noted are these: 9.37 µM.

The species named for experiment [8] is Homo sapiens. Briefly: To identify inhibition of the IFN signalling (Jak-Stat) pathway via expression of an eGFP reporter gene under the control of an IFN-stimulated response element (ISRE) containing MxA promoter. It is filed as functional. The conditions noted are these: 30 µM.
In experiment [9] the target is T4, Tyrosyl-tRNA synthetase, putative (Trypanosoma cruzi (strain CL Brener)) (UniProt Q4DSP6).
T4 sequence (whole entry): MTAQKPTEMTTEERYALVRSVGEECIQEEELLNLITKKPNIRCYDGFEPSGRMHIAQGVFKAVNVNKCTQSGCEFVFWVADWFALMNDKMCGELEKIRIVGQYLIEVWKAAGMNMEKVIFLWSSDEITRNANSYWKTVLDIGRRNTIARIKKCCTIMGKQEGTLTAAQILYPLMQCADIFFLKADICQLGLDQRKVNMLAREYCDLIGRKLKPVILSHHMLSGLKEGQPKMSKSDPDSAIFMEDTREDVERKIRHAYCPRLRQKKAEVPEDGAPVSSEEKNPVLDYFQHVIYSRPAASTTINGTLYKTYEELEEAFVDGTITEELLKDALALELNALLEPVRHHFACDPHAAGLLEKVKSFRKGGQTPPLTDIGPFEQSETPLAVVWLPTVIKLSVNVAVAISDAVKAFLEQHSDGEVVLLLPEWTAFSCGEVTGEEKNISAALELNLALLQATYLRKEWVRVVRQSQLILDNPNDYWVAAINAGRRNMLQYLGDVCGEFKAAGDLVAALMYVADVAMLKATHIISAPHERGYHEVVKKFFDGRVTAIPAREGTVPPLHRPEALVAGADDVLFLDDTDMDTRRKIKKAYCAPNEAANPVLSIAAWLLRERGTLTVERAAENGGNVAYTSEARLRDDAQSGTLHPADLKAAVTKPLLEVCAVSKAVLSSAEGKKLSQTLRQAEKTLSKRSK
The experiment in a line: Trypanosoma cruzi tyrosyl tRNA synthetase (TcYRS) _High Tyrosine SOP. Also: in the data most compounds retested in dose-response had high values. Format: functional. The settings on record: 30 µM.

Experiment [10] has as its target T4, Tyrosyl-tRNA synthetase, putative (Trypanosoma cruzi (strain CL Brener)). Briefly: Trypanosoma cruzi tyrosyl tRNA synthetase (TcYRS) SOP. It is filed as functional. The conditions noted are these: 30 µM.
Experiment [11] deals with Chromo domain-containing protein 1 (Saccharomyces cerevisiae (strain ATCC 204508 / S288c) (Baker's yeast)) (UniProt P32657). Briefly: ScCHD-1 Enzyme Inhibition Assay. Also: in the data most compounds retested in dose-response had high values. It is filed as functional. The settings on record: 30 µM.

For some of these results: Entries with a potency or affinity are not part of this list.

Sialic acid-binding Ig-like lectin 9 (Homo sapiens), sequence (Q9Y336 whole entry): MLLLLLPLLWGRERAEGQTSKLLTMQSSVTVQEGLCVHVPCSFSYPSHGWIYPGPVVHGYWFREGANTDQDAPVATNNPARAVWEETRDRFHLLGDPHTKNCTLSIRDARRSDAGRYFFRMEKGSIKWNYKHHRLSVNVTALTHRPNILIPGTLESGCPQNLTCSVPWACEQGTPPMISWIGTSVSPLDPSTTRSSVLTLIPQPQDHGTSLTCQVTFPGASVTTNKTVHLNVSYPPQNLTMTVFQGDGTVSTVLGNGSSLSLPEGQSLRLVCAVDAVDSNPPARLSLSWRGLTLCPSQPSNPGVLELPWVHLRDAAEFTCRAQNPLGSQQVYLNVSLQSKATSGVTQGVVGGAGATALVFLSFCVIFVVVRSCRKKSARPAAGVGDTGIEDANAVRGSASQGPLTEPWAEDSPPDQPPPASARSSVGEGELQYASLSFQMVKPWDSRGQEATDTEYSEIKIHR
Protein translocase subunit SecA (Escherichia coli (strain K12)), sequence (P10408 whole entry): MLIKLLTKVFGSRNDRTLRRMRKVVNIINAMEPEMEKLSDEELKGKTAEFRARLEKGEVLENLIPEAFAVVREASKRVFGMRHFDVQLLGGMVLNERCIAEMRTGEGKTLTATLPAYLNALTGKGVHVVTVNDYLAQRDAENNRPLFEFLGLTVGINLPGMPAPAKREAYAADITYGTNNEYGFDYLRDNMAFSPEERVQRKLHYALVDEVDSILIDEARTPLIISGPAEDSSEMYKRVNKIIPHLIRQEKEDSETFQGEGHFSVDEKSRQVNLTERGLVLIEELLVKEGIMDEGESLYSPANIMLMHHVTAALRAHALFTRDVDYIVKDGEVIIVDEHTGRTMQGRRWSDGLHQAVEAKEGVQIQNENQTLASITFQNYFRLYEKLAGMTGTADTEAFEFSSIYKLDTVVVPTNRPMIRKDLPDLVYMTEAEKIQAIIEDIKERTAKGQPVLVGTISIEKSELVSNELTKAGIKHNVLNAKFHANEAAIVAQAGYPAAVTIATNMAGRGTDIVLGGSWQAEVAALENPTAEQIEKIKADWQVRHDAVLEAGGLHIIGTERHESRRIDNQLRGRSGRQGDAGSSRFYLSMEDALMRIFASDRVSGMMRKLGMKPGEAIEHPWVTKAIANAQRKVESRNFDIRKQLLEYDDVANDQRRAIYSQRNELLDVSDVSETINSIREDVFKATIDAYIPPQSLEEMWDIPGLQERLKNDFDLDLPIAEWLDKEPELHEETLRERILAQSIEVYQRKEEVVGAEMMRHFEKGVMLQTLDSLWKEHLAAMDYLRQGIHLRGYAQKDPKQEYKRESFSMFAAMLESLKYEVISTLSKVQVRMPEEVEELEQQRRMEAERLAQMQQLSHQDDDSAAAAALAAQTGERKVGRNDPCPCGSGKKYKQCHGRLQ
Chromo domain-containing protein 1 (Saccharomyces cerevisiae (strain ATCC 204508 / S288c) (Baker's yeast)), sequence (P32657 whole entry, the tested form may be a part): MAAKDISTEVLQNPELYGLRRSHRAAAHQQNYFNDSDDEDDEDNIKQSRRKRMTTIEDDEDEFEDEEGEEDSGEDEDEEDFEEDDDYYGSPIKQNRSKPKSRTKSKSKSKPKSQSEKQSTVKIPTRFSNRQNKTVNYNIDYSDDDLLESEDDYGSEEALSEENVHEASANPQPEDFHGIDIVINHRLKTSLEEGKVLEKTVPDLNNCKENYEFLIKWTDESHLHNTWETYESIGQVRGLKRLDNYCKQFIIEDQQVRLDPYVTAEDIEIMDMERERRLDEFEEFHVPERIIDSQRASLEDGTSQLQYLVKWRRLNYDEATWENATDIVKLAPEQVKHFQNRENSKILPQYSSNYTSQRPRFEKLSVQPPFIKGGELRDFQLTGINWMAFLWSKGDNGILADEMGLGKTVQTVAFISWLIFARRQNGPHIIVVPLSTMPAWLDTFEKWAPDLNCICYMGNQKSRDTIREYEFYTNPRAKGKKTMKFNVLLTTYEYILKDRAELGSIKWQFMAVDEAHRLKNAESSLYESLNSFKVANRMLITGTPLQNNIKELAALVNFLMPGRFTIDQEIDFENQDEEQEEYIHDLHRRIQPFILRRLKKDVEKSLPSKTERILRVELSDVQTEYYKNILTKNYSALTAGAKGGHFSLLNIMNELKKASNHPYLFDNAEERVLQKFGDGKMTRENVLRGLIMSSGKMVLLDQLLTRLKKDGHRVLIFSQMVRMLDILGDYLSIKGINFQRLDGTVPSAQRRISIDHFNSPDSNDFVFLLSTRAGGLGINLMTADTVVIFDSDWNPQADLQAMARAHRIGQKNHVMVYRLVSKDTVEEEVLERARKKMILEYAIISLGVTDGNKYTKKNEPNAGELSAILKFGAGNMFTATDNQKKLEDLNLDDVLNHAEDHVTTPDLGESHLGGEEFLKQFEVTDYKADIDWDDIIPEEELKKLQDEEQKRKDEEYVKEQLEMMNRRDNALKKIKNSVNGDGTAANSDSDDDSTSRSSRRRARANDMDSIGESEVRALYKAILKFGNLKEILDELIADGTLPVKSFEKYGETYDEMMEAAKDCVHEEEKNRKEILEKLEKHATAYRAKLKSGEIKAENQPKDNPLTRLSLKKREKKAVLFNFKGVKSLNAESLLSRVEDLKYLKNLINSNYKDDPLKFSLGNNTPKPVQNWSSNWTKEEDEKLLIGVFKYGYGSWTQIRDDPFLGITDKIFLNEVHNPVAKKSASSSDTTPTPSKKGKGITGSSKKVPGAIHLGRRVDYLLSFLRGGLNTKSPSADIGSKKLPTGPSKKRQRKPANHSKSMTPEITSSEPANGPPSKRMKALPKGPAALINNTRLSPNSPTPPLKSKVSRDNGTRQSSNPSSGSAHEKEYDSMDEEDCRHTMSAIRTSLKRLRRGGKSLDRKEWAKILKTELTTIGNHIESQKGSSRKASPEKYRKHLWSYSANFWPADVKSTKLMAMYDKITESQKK

For `CC(NC1CCN(CCS(C)(=O)=O)CC1)c1ccc(Cl)cc1` (stereo unspecified), the Percent Effect in [1] is -1.94%; in experiment [2], 0%; in experiment [3] it was -3.49%; in experiment [4], 0.142%; in experiment [5], -5.02%; in experiment [6] it was -0.476%. The Percent Effect in [7] was 3.62%; in [8], 21.6%; in [9], 0.529%; in experiment [10], 7.32%; in experiment [11], -2.22%.
In the case of `CCN1CCC(CNC(=O)C2(c3cccc(C)c3)CC2)C1` (stereo unspecified), the Percent Effect in experiment [1] was -2.88%; in [2], -1.27%; in [3], 6.26%; in [4], 2.04%; in experiment [5] it was -7.69%; in [6] it was 5.81%. Further, the Percent Effect is 10.1% in experiment [7]; 13.3% in experiment [8]; 11.5% in experiment [9]; 15.2% in experiment [10]; -11.4% in [11].
For the compound `COCc1nc(C(=O)N2CCCC2c2c(C)nn(C)c2C)cs1` (stereo unspecified), the Percent Effect is -0.948% in [1]; -3.8% in experiment [2]; 3.43% in experiment [3]; 1.97% in experiment [4]; -1.33% in experiment [5]; 0.645% in [6]. Besides, the Percent Effect in experiment [7] is -0.172%; in experiment [8], 12%; in experiment [9], 3.12%; in [10], 5.06%; in experiment [11], 2.98%.
On to `O=C(Cc1ccc2c(c1)CCC2)NCCNc1ncccn1`, for which the Percent Effect in experiment [1] is -2.76%; in experiment [2], 21.1%; in experiment [3] it was 0.848%; in experiment [4], 1.21%; in [5], 2.89%; in [6], 3.96%. The Percent Effect in experiment [7] is 18.4%; in experiment [8] it was -17.3%; in [9], 6.4%; in experiment [10] it was 30.9%; in experiment [11], -10.6%.
`O=C(CCc1nc2cccnc2[nH]1)NCc1cccnc1`: the Percent Effect was -3.19% in experiment [1]; 25.3% in experiment [2]; -5.37% in [3]; 0.97% in [4]; 3.34% in experiment [5]; -0.88% in experiment [6]. Further, the Percent Effect was 15.5% in experiment [7]; 9.81% in experiment [8]; 8.47% in [9]; 15.4% in experiment [10]; -10.2% in [11].
As to `CSC(C)(C)CNC(=O)NC1CCN(C)CC1`, the Percent Effect in experiment [1] is -2.43%; in experiment [2], 5.33%; in experiment [3], -2.46%; in [4] it was 7.43%; in experiment [5] it was 3.21%; in experiment [6], 15.6%. The Percent Effect in experiment [7] is 0%; in experiment [8], 21.1%; in [9], 4.92%; in experiment [10] it was 6.17%; in experiment [11], -2.97%.
`CS(=O)(=O)NCc1cn2c(n1)CN(C(=O)c1ccc[nH]1)CC2`: the Percent Effect in [1] is -5.06%; in experiment [2], 10.7%; in experiment [3], 14.2%; in [4], 2.3%; in experiment [5], -1.97%; in [6], 0.233%. Also, the Percent Effect in experiment [7] is 5.2%; in [8] it was 2.29%; in experiment [9] it was 7.45%; in experiment [10], 14.1%; in [11], -4.02%.
Take `Cc1cc(C)nc(N2CCN(C(=O)c3cc(Cl)c[nH]3)CC2)n1`: the Percent Effect in [1] is -3.35%; in experiment [2], 8.22%; in experiment [3], -2.54%; in experiment [4] it was 4.32%; in [5], 0.595%; in [6] it was -3.99%. Besides, the Percent Effect in experiment [7] was 17.2%; in experiment [8], -6.92%; in experiment [9] it was 10.4%; in [10], 16.1%; in [11], -1.43%.
With `O=C(NCC1CC1)C1CN(C(=O)c2cccc(Cl)c2)CC12CCOCC2` (stereo unspecified), the Percent Effect is 1.58% in [1]; 10.4% in experiment [2]; 52.3% in [3]; -13.8% in experiment [4]; -9.37% in experiment [5]; 5.81% in experiment [6]. The Percent Effect was 16.4% in experiment [7]; 12.4% in experiment [8]; 2.12% in experiment [9]; -8.97% in [10]; -9.61% in experiment [11].
Take `Cc1ccc(C(=O)N2CCC3(CC2)NC(=O)CC3c2ccccc2)cn1` (stereo unspecified): the Percent Effect in experiment [1] was -2.54%; in [2] it was 2.67%; in [3], 3.38%; in experiment [4], 7.94%; in experiment [5] it was 0.965%; in experiment [6], -48.6%. Also, the Percent Effect was 7.35% in experiment [7]; -9.77% in [8]; 2.08% in experiment [9]; 5% in [10]; -2.72% in [11].
Consider `Cc1cc(F)ccc1CNCCn1cccn1`, for which the Percent Effect in experiment [1] was -2.76%; in experiment [2], -1.39%; in [3], -3.57%; in [4] it was 0.503%; in [5] it was 5.15%; in experiment [6] it was -0.883%. The Percent Effect in [7] is 8.95%; in experiment [8], 1.75%; in experiment [9], 1.05%; in [10], 2.56%; in experiment [11], -0.034%.
